According to the supplement of paper PMC3334620:
Whole data set: some 33,000 sequences, median “E-score (-0.5 to 0.5)” near -0.0014, cut for the highest 2% near 0.25. Only a selection was taken, and the highest values are over-represented in it overall.

Biological target: T1, Cad1 (UniProt P24813)
T1 sequence: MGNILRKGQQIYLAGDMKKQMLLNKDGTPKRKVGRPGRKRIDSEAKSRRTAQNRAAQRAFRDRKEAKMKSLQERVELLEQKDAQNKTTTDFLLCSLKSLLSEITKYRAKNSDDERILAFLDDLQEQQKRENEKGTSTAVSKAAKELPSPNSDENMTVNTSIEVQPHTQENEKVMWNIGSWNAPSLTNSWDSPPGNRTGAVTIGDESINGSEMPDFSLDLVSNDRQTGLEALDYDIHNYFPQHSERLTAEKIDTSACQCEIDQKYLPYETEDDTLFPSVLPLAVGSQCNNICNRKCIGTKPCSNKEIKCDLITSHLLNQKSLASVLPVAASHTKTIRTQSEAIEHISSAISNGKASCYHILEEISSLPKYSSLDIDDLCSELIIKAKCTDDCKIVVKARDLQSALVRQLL
Test: PBM E-score (8-mer binding enrichment) (E-score (-0.5 to 0.5)); higher = stronger / more preferred TF binding
Details: protein concentration: 100 nM; construct: GST-full length
Procedure, shortened: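 E-scores (a modified Wilcoxon-Mann-Whitney statistic) were assigned by the Universal PBM Analysis Suite to every ungapped eight-base word pooled with its reverse complement. The input came from universal all-10-mer Agilent arrays made double-stranded by primer extension and probed with GST-tagged yeast transcription factors at about 100-200 nM. Fluorescent anti-GST detected bound protein, and masliner normalised the scans.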

Row | Sequence | PBM E-score
1 | AAGCACAG | 0.0641
2 | AAACTCAT | 0.253
3 | AGAGTATC | -0.0123
4 | GTTACGTA | 0.0792
5 | CATAATAA | -0.0382
6 | GCCGCCGA | 0.277
7 | GGCCAATA | 0.0295
8 | ACCATCTG | -0.0991
9 | AATTATTA | 0.249
10 | GATATATC | 0.211
11 | AGATCCTG | -0.0555
12 | AGAATACA | 0.0745
13 | ACCTGATG | -0.134
14 | CAAATTAA | 0.207
15 | GATTTCAA | 0.013
16 | GGATATTA | 0.163
17 | CTGGCCAC | 0.00652
18 | AAGATGTC | -0.188
19 | TCTTATCA | 0.267
20 | AAATCGAA | -0.156
21 | ATAATCCC | -0.033
22 | AGCTGACA | 0.192
23 | CGAACGCC | -0.0886
24 | ATGCGCAG | -0.0137
25 | AGGATGGG | -0.107

Row | Sequence | PBM E-score
26 | AATCCGGG | -0.0636
27 | TCGAAACA | 0.251
28 | AGGGCACA | -0.116
29 | GTGGACTA | 0.144
30 | ACGAAACA | 0.192
31 | CCCACACA | 0.00769
32 | AGCGATCG | 0.216
33 | GAGAACTA | 0.103
34 | CCAGTGCC | -0.0306
35 | ACACCGCC | 0.0284
36 | GCGCACCA | 0.134
37 | AGTAGATA | 0.282
38 | GGCTTTAA | -0.12
39 | CGCTACTA | 0.276
40 | AATCCCAG | 0.0625
41 | CCGAAGAG | -0.0285
42 | ATACCTAA | 0.227
43 | TAAATTTA | 0.154
44 | GCTAATCA | 0.215
45 | AATTAAGT | 0.181
46 | GCAATCCA | 0.0441
47 | GTAATTTA | 0.267
48 | CGATACAA | 0.0958
49 | CCCAGACA | -0.108
50 | TAAACTAA | 0.186

Row | Sequence | PBM E-score
51 | GGAGCACC | -0.0566
52 | CATTAAGC | 0.0681
53 | GATTAGGA | -0.0959
54 | ACTGGAGG | 0.0173
55 | CCTCCAGA | -0.208
56 | ATTTATAA | 0.341
57 | ATATTTAA | 0.272
58 | GCATGACA | 0.0476
59 | ATCATAGA | 0.146
60 | TTATCAAA | 0.3
61 | AATTTAAG | 0.0522
62 | GCTAATAC | 0.152
63 | AAAATTCA | 0.284
64 | ATATTAAA | 0.385
65 | ACTTACGA | 0.184
66 | CAATTTCA | 0.0182
67 | ACGTAATC | 0.286
68 | AGCCATAT | -0.0728
69 | ATACTACA | 0.264
70 | GGGGTTCA | -0.191
71 | AGTAATAG | 0.16
72 | AATATAAT | 0.18
73 | CTATTACA | 0.123
74 | ACGCGCAA | 0.206
75 | CCGCGAGA | -0.102

Row | Sequence | PBM E-score
76 | CAACCGAC | 0.252
77 | TACTGCGA | 0.0327
78 | GACCTCCC | -0.247
79 | ATTGCTAG | 0.014
80 | ACCCTAAG | -0.101
81 | CCCTTGGA | 0.00683
82 | CTCACGTA | -0.0707
83 | AGAAAATC | -0.0518
84 | ATAAGAAC | 0.205
85 | AATCGGAT | 0.283
86 | CATTATAA | 0.104
87 | TAAAATAA | 0.164
88 | CGACAGCA | 0.0252
89 | CTCGCTGA | 0.0202
90 | GCGATCGA | 0.248
91 | CATGTAAG | 0.129
92 | AGCGATTC | -0.021
93 | ATCGCGAA | 0.243
94 | GACATATA | 0.0919
95 | CCGGTCTC | -0.161
96 | AATAAAAT | 0.166
97 | AAGCCATC | 0.0891
98 | TATCGCGA | 0.259
99 | AGGCTACT | -0.196
100 | ACACGAAT | 0.0874

Row | Sequence | PBM E-score
101 | AACCAATC | 0.0878
102 | AAAATTCT | -0.00425
103 | ACGGCGCG | 0.322
104 | AGCGCGCC | 0.082
105 | TGACGTCA | 0.334
106 | GACACAGC | 0.0664
107 | CAACGTTG | 0.263
108 | CGTAGTAC | -0.00804
109 | TTAATCAA | 0.199
110 | AACCCCAA | 0.113
111 | ATTAGTTA | 0.362
112 | TGCGGCCA | -0.03
113 | CCGAAGCG | -0.22
114 | AGGGGTCA | -0.304
115 | CAACTTAA | 0.0842
116 | CACTGCGC | -0.0286
117 | AACCAGTA | 0.157
118 | ATCATAAG | 0.0855
119 | AACGGAAG | 0.114
120 | AACACAGG | -0.0364
121 | CGTAATTA | 0.249
122 | AAGTCGAT | 0.0428
123 | TCGGTACA | -0.0456
124 | GTAAGCAA | 0.345
125 | AACTCCGT | 0.0805

Row | Sequence | PBM E-score
126 | CTAGAGAC | -0.243
127 | ATTGTTAA | 0.0122
128 | GTACGTGA | 0.0217
129 | AATTTCTG | 0.0718
130 | GTATCAAA | 0.142
131 | GTATTGCA | -0.0639
132 | ACAATTGG | -0.0197
133 | AAATTAAC | 0.0173
134 | ACGAAAAG | 0.0611
135 | GGCGACCC | -0.332
136 | CGCGCAAC | 0.2
137 | ACAGCATG | -0.053
138 | CTATCGTA | -0.0798
139 | TATTAGAA | 0.24
140 | CTATCAAG | 0.0773
141 | AGCGCGGC | 0.0398
142 | ACGGCCCT | -0.0728
143 | GGAAAAGA | -0.191
144 | CTAAGCAC | 0.294
145 | TCTAATAA | 0.0758
146 | CATCAAGA | 0.0115
147 | TATATGGA | -0.0332
148 | CATGCCAG | -0.0523
149 | GCAGAGGA | 0.0638
150 | ACTCGTAG | -0.103

Row | Sequence | PBM E-score
151 | CTACCTGA | -0.0406
152 | GAGCTTGC | -0.048
153 | CCGTAATA | 0.113
154 | CTGGACGC | 0.069
155 | TGTTGGAA | 0.192
156 | CACAAGCG | -0.145
157 | GCCAACAA | -0.0504
158 | AGTCAGGG | -0.148
159 | GAGGTCGA | -0.153
160 | CAGCTGTC | 0.253
161 | GCGAGGCC | -0.113
162 | GTAATTAA | 0.218
163 | GTATGATA | 0.23
164 | GTAAGCAC | 0.163
165 | TAACATAA | 0.287
166 | GATTGAGC | 0.0444
167 | AAATTATG | 0.255
168 | ATTTATAC | 0.226
169 | CGATCGAC | 0.272
170 | TGCTGAAA | -0.0176
171 | TCACAAAA | 0.253
172 | CCGGGGAC | -0.235
